Shiga toxin inh – blocks Shiga toxin action in Vero cells | Vero cells, Shiga toxin protein synthesis inhibition reporter | inhibition, % at 38.7 µM | 9.2% of 290,000 active; in the data active = inhibition mostly above about 28%, no sharp cut-off; inactive = mostly below about 43%; note: 0% is about no effect
Pf growth 48h – P. falciparum growth inhibition at 48 hours (one generation); P. falciparum luciferase growth in erythrocytes, 48 h; Potency, µM (highest dose often 28.7 µM), for inactives: top-dose activity change, negative = inhibition, usual class: inhibitors; 5.9% of 310,000 active; AID 504832; note: potency is the fitted concentration of half-maximal effect; % is set by controls: 0 for no effect and ±100 for the full control effect
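In quantitative HTS format, infected erythrocytes bearing luciferase-reporter parasites were treated for a single generation at 37 C. Luminescence after adding detection reagent served as the growth measure.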
Pf growth 96h – P. falciparum growth inhibition at 96 hour, primary screen for plastid delayed-death inhibitors. Potency, µM (series often up to 28.7 µM), inactives show at the highest dose activity change, negative = inhibition, most hits filed as inhibitors. P. falciparum luciferase reporter growth, 96 h. 6.9% of 320,000 active; note: potency is the fitted concentration of half-maximal effect; % is set by controls: 0 for no effect and ±100 for the full control effect
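Infected RBCs, 2% Hct / 0.05% parasitemia final; luciferase-reporter P. falciparum; cpd 96 h, 37 C, 5% CO2; luciferase detection reagent; luminescence.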
CHX counter – counter-screen for Shiga toxin inhibitors: cycloheximide protein synthesis inhibition; max response, %; 12% of 300,000 active; cell reporter, cycloheximide protein synthesis inhibition counterscreen; AID 2314; in the data active = max response mostly above about 13%, no sharp cut-off; inactive = mostly below about 14%; note: read at 38.3 µM for the half of the compounds with a filed dose; 0% is about no effect
AMA1 RON2 block – disrupts binding of P. falciparum AMA1 to RON2 | AID 720542 | 0.2% of 360,000 active | AlphaScreen AMA1-biotinylated RON2 peptide binding | Potency, µM (doses to about 58.2 µM), for inactives: top-dose activity change, negative = inhibition, actives largely listed as inhibitors;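 note: potency is the fitted concentration of half-maximal effect; 0% = vehicle wells and -100% = peptide control; nearly all actives have a fitted effect of over 45% in size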
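AMA1 (3D7) with his tag at 25 nM final met compounds first, then biotinylated RON2 peptide at 25 nM; detection used donor plus acceptor beads, 10 µg/mL apiece, read by AlphaScreen after 30 min at room temperature.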
HCV inh – inhibitors of hepatitis C virus infection; Huh7.5.1 HCVcc-Cre infection, luciferase reporter, 44 h; Potency, µM (doses to about 41.8 µM), without a hit: at the highest dose activity change, negative = inhibition, actives largely listed as inhibitors; 3.4% of 340,000 active; AID 651820; note: potency is the fitted concentration of half-maximal effect; % is set by controls: 0 for no effect and ±100 for the full control effect
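Infectious HCVcc-Cre (~0.5 moi) was added to cells just after compound, with cells seeded 4 h earlier at 1,000 per well. Luciferase activity after 44 h culture reported infection; substrate was incubated 15 min at room temperature before reading.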
The depositor's hits bear a star; i = inactive; ? = inconclusive; . = not tested or not shown; + = active, no number; [ ] = dose if it differs, or a comment. Only some compounds are listed: those with a hit (about 21% of all), similar ones and a draw of the others. Unless noted, calls come from the whole dose curve; as a rule, active = well fitted curve in the direction sought with a large enough effect; inconclusive = small, poorly fitted or top-dose-only effect, or another doubt; inactive = no such curve, though single readings can be large; an effect the other way counts as inactive or inconclusive.

SMILES | Shiga toxin inh | Pf growth 48h | Pf growth 96h | CHX counter | AMA1 RON2 block | HCV inh
COc1ccc(CC(=O)Nc2ccc(F)c(F)c2F)cc1S(=O)(=O)N1CCOCC1 | . | 11.7µM* | ? | . | -4.8% | -0.8%
COc1ccc(-n2nc(C(=O)NCC(=O)NCCC3=CCCCC3)c3ccccc3c2=O)cc1 | 1.6 | ? | 12.2% | 4.7 | -18.8% | -18.2%
CCCCNC(=O)c1nc(C2CCN(S(=O)(=O)c3ccc(S(C)(=O)=O)cc3)CC2)oc1-c1ccccc1 | . | . | . | . | 1.1% | .
O=C(CC1SC(=O)N(c2ccccc2)C1=O)Nc1ccc(Br)cc1 (stereo unspecified) | 50.9* | -14.5% | 38.0% | 23.9* | 77.5% | -7.4%
Cc1ccccc1Cn1c(=N)n(CC(=O)c2ccco2)c2ccccc21 | -20.3 | ? | 14.7µM* | -3.8 | -0.3% | ?
CC(Sc1ncn[nH]1)C(=O)Nc1ccc(Cl)cn1 (stereo unspecified) | . | 4.0% | 7.1% | . | 24.0% | 2.3%
COc1cc(/C=C/C(=O)NC(=O)c2ccccc2O)ccc1OC(C)=O | 69.9* | -19.8% | 9.28µM* | 32.7* | -3.4% | -15.9%
O=c1oc2ccc3ccccc3c2cc1-c1nnc(-c2cccs2)o1 | -3.7 | 19.1% | 26.5% | 25.3* | 4.4% | 14.3%
C=CCN(C(C(=O)OC)C(C)C)S(=O)(=O)C=C (stereo unspecified) | -2.4 | . | . | -2.5 | . | .
COC(=O)N/N=C/c1cc(C)n(-c2ccc(F)cc2)c1C | 88.2* | -2.5% | 10.8% | 37.3* | 22.5% | 0.3%
CC1=NOC(=O)/C1=C\c1ccc(-c2cccc(Cl)c2)o1 | 13.7 | 43.5% | 81.1% | 26.2 | ? | ?
COc1cccc(-n2nnnc2SCC(=O)Nc2nc3c(s2)CCCC3)c1 | 86.9* | -22.7% | ? | 25.3* | 12.4% | ?
O=C(CCNS(=O)(=O)c1ccc(Br)cc1)NCCc1ccc(Cl)cc1 | 15.3 | -17.2% | -22.3% | -0.4 | -5.4% | ?
C[C@]12CC[C@@H]3c4ccc(O)cc4CC[C@H]3[C@@H]1CC[C@@H]2O | -8.6 | -22.5% | ? | -3.4 | -0.2% | -6.2%[8.37 µM]
COc1cc(OC)cc(C(=O)Nc2nnc(SCC(=O)NCc3ccco3)s2)c1 | 96.6 | 17.0% | -23.6% | 34.0* | -7.0% | -1.8%
CCCCOc1ccc(/C=C/C2=CC(C)(C)NC(=S)N2)cc1OCC | -1.7 | ? | 107.2% | 8.2 | 26.4% | ?
CC1(c2nc3ccccc3[nH]2)CCC(=O)N1C1CC1 (stereo unspecified) | . | . | . | . | -0.5% | .
COC(=O)c1ccc(C23CC4(C2)[C@H](CN(Cc2cccnc2)[C@@H]4c2ccccc2)C3c2ccc(C(F)(F)F)cc2)cc1 (stereo partly specified) | 1.2 | 2.94µM* | 3.29µM* | -1.4 | 1.2% | -20.1%
CCN(C(=O)COC(=O)c1cccnc1Nc1ccccc1F)C1CCS(=O)(=O)C1 (stereo unspecified) | 53.5* | 152.8% | 159.0% | 62.4* | -5.4%[2.32 µM] | -10.6%
O=C(CSc1nc2cc(Cl)ccc2o1)N1CCOCC1 | 6.4 | 26.9% | -6.4% | 8.1 | -6.7% | 3.5%
O=[N+]([O-])c1cnccc1Nc1cccc(F)c1 | -7.6 | -2.1% | -10.2% | -1.0 | -3.2% | ?
CCOC(=O)C1=C(COC(=O)/C=C/c2ccc(O)c(OC)c2)NC(=O)NC1C (stereo unspecified) | . | ? | 13.6% | . | -10.2% | -27.6%
COc1ccc(-c2nc3ccccc3n2Cc2ccccc2)cc1 | 14.0 | . | ? | 25.2* | -3.2% | -7.9%
CC(C)c1cccc(C2=CC(=O)C[C@H](c3ccc(F)cc3)C2)c1 | . | 1.65µM* | 2.33µM* | . | 24.7% | -21.0%
Cc1cccc(-c2cc3nc4c(c(N5CCCC(O)C5)n3n2)CCC4)c1 (stereo unspecified) | -4.7 | 6.57µM* | -30.9% | -1.9 | -7.1% | 7.08µM*
SMILES | Shiga toxin inh | Pf growth 48h | Pf growth 96h | CHX counter | AMA1 RON2 block | HCV inh
COC(=O)CCNC(=O)CCc1ccc(S(=O)(=O)N2CCCCCC2)cc1 | . | ? | ? | . | -1.8% | 17.1%
CCCS(=O)(=O)N1CCC(C(=O)NC2CCCC(C)C2C)CC1 (stereo unspecified) | 29.2 | 16.7% | 9.28µM* | 9.6 | 8.8% | 12.4%
CC(C)c1onc(C(=O)NC2CCCCC2)c1[N+](=O)[O-] | 13.0 | 14.1% | -27.1% | 20.4 | ? | 8.2%
CCCCCCCCCCCCC/C=C/[C@@H](O)[C@@H](N)COP(=O)(O)O | 2.4 | . | . | -1.4 | . | .
CCn1c(-c2ccccc2)c(C(=O)CCl)c2ccccc21 | -1.6 | 0.0% | ? | 7.6 | -5.0% | 8.91µM*
CC(C)CCNC(=O)c1onc(CSc2nc3ccccc3[nH]2)c1C(=O)NCCC(C)C | 11.8 | ? | 2.33µM* | 0.6 | 0.7% | 18.1%
O=C1C=C(c2cccc3c2sc2ccccc23)C[C@@H](c2ccc(Cl)cc2)C1 | . | -16.1% | 16.1% | . | 0.0% | 0.6%
C=CCNc1nc(-c2ccccc2)nc(-n2ccnc2)n1 | -8.0 | 13.1µM* | ? | 0.8 | 0.9% | 2.51µM*
CC(C)n1c2ccccc2c2cc([N+](=O)[O-])ccc21 | -8.9 | ? | 4.65µM* | -2.9 | 6.2%[2.32 µM] | 8.91µM*
Cc1ccc(-c2c(NCCc3ccccc3)c(=O)c2=O)cc1 | 22.3 | ? | -3.8% | 9.2 | -0.3% | 23.8%
CNC(=O)COC(=O)c1ccc(-c2nc3ccccc3s2)s1 | 53.0* | . | 118.6% | 29.1* | -5.0% | 12.3%
O=C(O)C1CCCC2CN3CCc4c([nH]c5ccccc45)C3C(O)C21 (stereo unspecified) | -6.1 | -4.0% | ? | -2.1 | -3.1% | -27.1%
COc1ccc(-c2csc(C(C)(NC(C)=O)c3ccccc3)n2)cn1 (stereo unspecified) | . | . | . | . | -10.2% | .
COc1cccc(/C=N/NC(=O)c2cc(-c3cccn3C)n[nH]2)c1 | 20.6 | ? | 11.7µM* | 9.5 | -22.8% | -10.8%
O=c1oc(C2(O)CCCCC2)cc2ccccc12 | . | . | . | . | 7.0% | -84.6%
CC(C)[C@H](NC(=O)N1c2ccccc2NC(=O)[C@@H]1C(C)C)C(=O)N[C@@H](C(=O)O)c1ccccc1 | 11.7 | ? | -17.5% | 1.6 | 9.9% | 0.355µM*
CCn1cc(C(=O)Nc2ccccc2C(=O)OC)c(=O)c2ccc(C)nc21 | 144.7* | i | -26.3% | 50.6* | . | .
COc1ccc(-n2nc(C(=O)NCC(=O)NC3CCCCC3)c3ccccc3c2=O)cc1 | 18.1 | -24.9% | 0.0% | 8.3 | -16.5% | ?

High-throughput results: PubChem BioAssay, National Center for Advancing Translational Sciences (NCATS)
